From PubChem BioAssay (NCATS)
“And” between values parts separate entries of the source, which are not always exact repeats. Equal entries are not always repeated. Inconclusive results are not listed. The source made the active and inactive calls. Unless noted, the call rests on the fitted dose curve; in most records, active means well fitted curve in the direction sought with a large enough effect; inconclusive means small, poorly fitted or top-dose-only effect, or another doubt; inactive means no such curve, though single readings can be large; an effect the other way counts as inactive or inconclusive.

Legend:
[1] = biological target: Voltage-gated inwardly rectifying potassium channel KCNH2 (Homo sapiens) (UniProt Q12809); assay: qHTS Assay for Small Molecule Inhibitors of the Human hERG Channel Activity (AID 588834);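 further: top concentration of the series differs between compounds; on the % scale 0 is the no-effect control and ±100 the full control effect; lower thallium flux fluorescence means stronger hERG block; nearly all actives have a fitted effect of over 50% in size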
Chain of Voltage-gated inwardly rectifying potassium channel KCNH2 (Homo sapiens) (Q12809 whole entry, looked up): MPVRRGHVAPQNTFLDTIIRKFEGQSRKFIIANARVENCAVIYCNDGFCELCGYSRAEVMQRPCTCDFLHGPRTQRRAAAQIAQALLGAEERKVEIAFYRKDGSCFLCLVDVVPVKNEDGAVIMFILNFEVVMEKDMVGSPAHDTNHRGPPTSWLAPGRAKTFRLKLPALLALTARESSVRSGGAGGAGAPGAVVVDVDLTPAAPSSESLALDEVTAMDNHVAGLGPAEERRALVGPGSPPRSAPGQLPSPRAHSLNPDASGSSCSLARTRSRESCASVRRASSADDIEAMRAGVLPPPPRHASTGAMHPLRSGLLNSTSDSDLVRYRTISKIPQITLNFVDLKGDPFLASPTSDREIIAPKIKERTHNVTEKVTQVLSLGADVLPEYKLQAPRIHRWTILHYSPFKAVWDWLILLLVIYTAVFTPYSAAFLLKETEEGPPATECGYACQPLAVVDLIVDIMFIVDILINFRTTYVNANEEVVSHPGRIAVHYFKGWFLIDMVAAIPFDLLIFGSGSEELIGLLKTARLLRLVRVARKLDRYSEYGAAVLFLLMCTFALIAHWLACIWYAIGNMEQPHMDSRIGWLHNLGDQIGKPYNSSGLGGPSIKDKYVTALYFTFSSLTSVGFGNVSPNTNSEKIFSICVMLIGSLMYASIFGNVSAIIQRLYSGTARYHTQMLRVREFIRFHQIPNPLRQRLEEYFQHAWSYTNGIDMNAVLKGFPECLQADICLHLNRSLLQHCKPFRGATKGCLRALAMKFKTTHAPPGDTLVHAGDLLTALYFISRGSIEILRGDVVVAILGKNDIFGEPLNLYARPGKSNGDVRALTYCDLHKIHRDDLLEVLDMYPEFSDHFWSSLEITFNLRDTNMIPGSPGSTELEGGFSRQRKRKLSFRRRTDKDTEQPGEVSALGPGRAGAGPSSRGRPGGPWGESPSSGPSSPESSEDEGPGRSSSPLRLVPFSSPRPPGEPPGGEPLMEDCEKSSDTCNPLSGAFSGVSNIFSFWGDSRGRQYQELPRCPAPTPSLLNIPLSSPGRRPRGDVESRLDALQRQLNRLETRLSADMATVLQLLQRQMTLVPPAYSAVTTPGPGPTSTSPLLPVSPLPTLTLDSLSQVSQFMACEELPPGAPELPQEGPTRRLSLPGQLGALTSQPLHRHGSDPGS
Summary of the method: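 hERG-BacMam U2OS, 2000 cells/well; 0.7X FluxOR loading 1 hr RT dark; cpd ~10 min 37 °C; stim buffer; FDSS fluorescence 2 min @ 1 s; AC50 Hill fit.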

[2] = biological target: Luciferin 4-monooxygenase (Photinus pyralis) (UniProt P08659); assay: Biochemical firefly luciferase enzyme assay for NPC (AID 624030); further: nearly all actives have a fitted effect of over 70% in size; further: potency means the concentration at half of the fitted maximal effect
Chain of Luciferin 4-monooxygenase (Photinus pyralis) (P08659 whole entry, looked up): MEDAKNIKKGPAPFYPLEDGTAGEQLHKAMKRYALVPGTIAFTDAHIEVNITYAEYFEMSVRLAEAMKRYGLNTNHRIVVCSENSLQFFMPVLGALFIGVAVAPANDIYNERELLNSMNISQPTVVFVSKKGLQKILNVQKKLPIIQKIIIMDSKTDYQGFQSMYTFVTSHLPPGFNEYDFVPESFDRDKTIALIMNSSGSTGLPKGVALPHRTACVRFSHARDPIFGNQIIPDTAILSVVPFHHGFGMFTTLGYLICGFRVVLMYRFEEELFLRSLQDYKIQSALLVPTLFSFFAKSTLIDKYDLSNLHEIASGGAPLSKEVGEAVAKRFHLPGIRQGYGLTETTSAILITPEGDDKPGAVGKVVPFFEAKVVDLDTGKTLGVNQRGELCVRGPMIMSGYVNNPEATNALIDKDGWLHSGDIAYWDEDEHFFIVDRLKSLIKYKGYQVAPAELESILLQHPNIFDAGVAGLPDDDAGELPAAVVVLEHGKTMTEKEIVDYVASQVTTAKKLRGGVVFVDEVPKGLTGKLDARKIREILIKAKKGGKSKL
Summary of the method: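 Counter-screen for direct inhibition of the luciferase enzyme by approved-drug library compounds, run at 10 nM enzyme in 50 mM Tris acetate (final). Luminescence was read within 5 min of enzyme-buffer addition and normalized to PTC124 versus DMSO (0%).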

[3] = S16 Schwann cell viability assay (CellTiter-Glo assay) (AID 624031);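 further: cellular ATP luminescence as a viability measure; plate controls were DMSO-treated cells for no effect and cell-free wells for full effect; nearly all actives have a fitted effect of over 70% in size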
Summary of the method: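 Native S16 rat Schwann cells in DMEM/10% FBS without phenol red were incubated overnight, then exposed to compounds for 24 h at 37 °C/5% CO2. Viability was read as ATP luminescence (CellTiter-Glo), normalized to no-cell wells and DMSO (0%).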

[4] = S16 Schwann cell PMP22 intronic element firefly luciferase assay (AID 624032); further: nearly all actives have a fitted effect of over 30% in size; further: potency means the concentration at half of the fitted maximal effect
Summary of the method: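 Rat S16 Schwann cells stably carrying a PMP22 intronic element-driven Fluc reporter were seeded overnight, then exposed to compounds for 24 h at 37 °C. Luminescence was normalized to PTC124 (positive control) and DMSO (0% activity).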

[5] = S16 Schwann cell PMP22 intronic element beta-lactamase assay (AID 624044; calls by dose curve; further: nearly all actives have a fitted effect of over 15% in size; further: potency means the concentration at half of the fitted maximal effect)
Summary of the method: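 Rat S16 Schwann cells with beta-Lac driven by a PMP22 intronic element, compound-treated 24 h at 37 °C. LiveBLAzer FRET B/G read: 460 nm normalized to potassium clavulanate vs DMSO; 535 nm FRET as viability; concentration-effect curves classified.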

[6] = biological target: Glucagon-like peptide 1 receptor (Homo sapiens) (UniProt P43220); assay: qHTS of GLP-1 Receptor Agonists: LOPAC Validation (AID 624148);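 further: 0% is about no effect; higher luminescence signal means agonism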
Chain of Glucagon-like peptide 1 receptor (Homo sapiens) (P43220 whole entry, looked up): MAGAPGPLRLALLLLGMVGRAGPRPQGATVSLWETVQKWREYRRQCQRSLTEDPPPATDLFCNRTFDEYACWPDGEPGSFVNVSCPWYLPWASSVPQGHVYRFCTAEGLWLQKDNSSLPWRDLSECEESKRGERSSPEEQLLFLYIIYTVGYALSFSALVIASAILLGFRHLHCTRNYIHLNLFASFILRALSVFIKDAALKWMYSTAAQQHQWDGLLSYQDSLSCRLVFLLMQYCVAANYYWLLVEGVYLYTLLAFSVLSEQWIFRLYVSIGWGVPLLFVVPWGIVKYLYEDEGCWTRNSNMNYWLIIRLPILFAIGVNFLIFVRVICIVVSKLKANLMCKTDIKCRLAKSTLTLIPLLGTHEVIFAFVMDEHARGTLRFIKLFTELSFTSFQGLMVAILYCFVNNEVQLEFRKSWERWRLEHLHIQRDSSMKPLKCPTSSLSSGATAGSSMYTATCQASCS
Summary of the method: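 HEK293 cells stably co-expressing a cAMP-responsive luciferase reporter and a hypersensitive GLP-1R were plated 12 h at 37 °C and exposed to compounds for 4-6 hr at 37 °C, 5% CO2. Luminescence was read 12 min after adding detection reagent.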

[7] = qHTS of Nrf2 Activators: LOPAC Validation (AID 624149); further: 0% is about no effect
Summary of the method: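 Luminescence read-out of ARE-luciferase activation: AREc32_Fluc cells treated with compounds for 24 hr at 37 deg C, then lysed with Steady-Glo for 30 min at room temperature before reading.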

[8] = HTS Assay for Allosteric Antagonists of the Human D2 Dopamine Receptor: Hit Validation in HTRF (AID 624455);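 further: stable D1 dopamine receptor cell line scored for blocking the D1 response; on the % scale 0 is the no-effect control and ±100 the full control effect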
Summary of the method: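 First, antagonism was screened by calcium flux in a force-coupled, inducible Hek293 Trex D2 line challenged with EC80 dopamine. Hits then went into an HTRF assay in cells stably expressing D1, testing inhibition of the D1 response.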

[9] = qHTS assay for small molecule agonists of retinoid X receptor alpha signaling (AID 588544; calls by dose curve); conditions: HEK293T RXRa-UAS-bla, beta-lactamase reporter, 18 h; 530 nm emission
[10] = biological target: Retinoic acid receptor RXR-alpha (Homo sapiens) (UniProt P19793); assay: as above
Chain of Retinoic acid receptor RXR-alpha (Homo sapiens) (P19793 whole entry, looked up): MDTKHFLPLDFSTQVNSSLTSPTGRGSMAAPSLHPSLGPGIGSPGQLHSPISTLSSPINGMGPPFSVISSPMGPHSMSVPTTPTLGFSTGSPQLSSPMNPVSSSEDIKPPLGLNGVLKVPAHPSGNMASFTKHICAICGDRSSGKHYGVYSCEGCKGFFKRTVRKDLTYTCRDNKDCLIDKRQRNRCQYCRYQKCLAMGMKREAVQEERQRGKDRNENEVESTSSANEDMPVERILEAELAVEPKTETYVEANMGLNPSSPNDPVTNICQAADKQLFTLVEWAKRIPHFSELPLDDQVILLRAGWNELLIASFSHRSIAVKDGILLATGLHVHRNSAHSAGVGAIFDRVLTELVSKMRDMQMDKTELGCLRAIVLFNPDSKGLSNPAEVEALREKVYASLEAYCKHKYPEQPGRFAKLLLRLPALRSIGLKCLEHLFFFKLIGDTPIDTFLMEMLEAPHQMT

[11] = biological target: Thyroid hormone receptor beta (Homo sapiens) (UniProt P10828); assay: qHTS assay for small molecule agonists of thyroid hormone receptor beta signaling (AID 588545; calls by dose curve;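 further: 0% = DMSO only and 100% = 10 nM T3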)
Chain of Thyroid hormone receptor beta (Homo sapiens) (P10828 whole entry, looked up): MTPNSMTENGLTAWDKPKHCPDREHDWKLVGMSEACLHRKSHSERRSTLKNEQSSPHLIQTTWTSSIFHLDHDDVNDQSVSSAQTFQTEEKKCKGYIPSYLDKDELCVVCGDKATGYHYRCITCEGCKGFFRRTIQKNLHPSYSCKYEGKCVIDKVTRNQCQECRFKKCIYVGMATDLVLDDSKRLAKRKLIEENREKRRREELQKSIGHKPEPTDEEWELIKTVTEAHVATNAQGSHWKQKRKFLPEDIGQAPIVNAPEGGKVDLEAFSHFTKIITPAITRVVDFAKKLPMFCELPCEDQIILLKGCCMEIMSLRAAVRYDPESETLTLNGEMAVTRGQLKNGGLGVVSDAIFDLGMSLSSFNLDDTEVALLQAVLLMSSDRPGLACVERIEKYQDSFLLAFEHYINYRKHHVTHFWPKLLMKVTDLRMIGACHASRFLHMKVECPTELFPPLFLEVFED
Summary of the method: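 TR-UAS-bla GripTite HEK 293 cells (2500/well, medium with 2% charcoal/dextran FBS) were treated in agonist mode for 18 h at 37 C, titrated. Beta-lactamase was read by CCF4 ratio after 2 h; normalized to 10 nM T3 (100%) and DMSO, Hill-fitted for EC50 and efficacy.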

[12] = qHTS assay for small molecule antagonists of retinoid X receptor alpha signaling (AID 588546; active means well fitted inhibition curve with a large enough effect in the signal ratio, with a control signal flat, not every such curve was filed as active; the % refers to the signal ratio;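 further: cells stimulated with 9-cis-retinoic acid as agonist; on the % scale 0 is the no-effect control and ±100 the full control effect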); conditions: HEK293T RXRa-UAS-bla, beta-lactamase ratio, antagonist mode; measured here: W530 green channel, cytotoxicity proxy
Summary of the method: (§1)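 Beta-lactamase reporter inhibition, read as CCF4 fluorescence ratio (ex 405, em 460/530 nm) after 2 h at RT. HEK293T UAS-bla cells, 2500/well, were stimulated with 9-cis-RA at 500 or 100 nM final alongside test compound for 18 h at 37 C.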

[13] = biological target: Retinoic acid receptor RXR-alpha (Homo sapiens) (UniProt P19793); assay: as above; conditions: HEK293T RXRa-UAS-bla, beta-lactamase ratio, antagonist mode
Summary of the method: as §1

[14] = biological target: Thyroid hormone receptor beta (Homo sapiens) (UniProt P10828); assay: qHTS assay for small molecule antagonists of thyroid hormone receptor beta signaling (AID 588547; active means well fitted inhibition curve with a large enough effect in the signal ratio, with a control signal flat, not every such curve was filed as active; the % refers to the signal ratio;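 further: cells stimulated with 0.4 nM T3 agonist during compound exposure; on the % scale 0 is the no-effect control and ±100 the full control effect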); conditions: TR-UAS-bla HEK293, beta-lactamase ratio, antagonist mode, 18 h
Summary of the method: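 TR-UAS-bla GripTite HEK293 cells in 2% charcoal/dextran FBS medium were preincubated 4 h at 37 C, given compound (0.59 nM to 92 uM) plus 0.4 nM T3 (final) for 18 h, then CCF4 for 2 h at RT; Hill fit gave IC50.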

[15] = biological target: Glutaminase kidney isoform, mitochondrial (Homo sapiens) (UniProt O94925); assay: qHTS for Inhibitors of Glutaminase (GLS): LOPAC Validation (AID 624146); further: nearly all actives have a fitted effect of over 60% in size; further: potency means the concentration at half of the fitted maximal effect
Chain of Glutaminase kidney isoform, mitochondrial (Homo sapiens) (O94925 whole entry, looked up, canonical isoform): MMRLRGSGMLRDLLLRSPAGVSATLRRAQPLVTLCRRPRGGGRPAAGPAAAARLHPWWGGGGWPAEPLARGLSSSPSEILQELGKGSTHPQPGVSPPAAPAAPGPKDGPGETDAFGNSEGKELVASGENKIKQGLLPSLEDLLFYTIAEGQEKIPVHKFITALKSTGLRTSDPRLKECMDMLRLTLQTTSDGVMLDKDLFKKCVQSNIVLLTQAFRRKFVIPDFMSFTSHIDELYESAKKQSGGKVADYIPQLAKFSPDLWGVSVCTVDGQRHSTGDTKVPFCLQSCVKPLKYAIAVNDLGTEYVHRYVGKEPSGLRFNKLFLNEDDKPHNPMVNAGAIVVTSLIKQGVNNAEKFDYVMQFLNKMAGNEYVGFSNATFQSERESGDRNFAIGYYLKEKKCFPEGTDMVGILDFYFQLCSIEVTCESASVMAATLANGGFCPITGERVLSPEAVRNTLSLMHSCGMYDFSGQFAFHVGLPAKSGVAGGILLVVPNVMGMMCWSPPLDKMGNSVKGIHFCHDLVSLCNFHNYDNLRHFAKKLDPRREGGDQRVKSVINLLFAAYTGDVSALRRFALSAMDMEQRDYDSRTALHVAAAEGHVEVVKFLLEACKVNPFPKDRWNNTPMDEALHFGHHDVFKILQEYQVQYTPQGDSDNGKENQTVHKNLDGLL
Summary of the method: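 hKGA in 45 mM KH2PO4 (pH 8.2), 0.02% Tween-20 with compound, then 1mM L-Glutamine (stock as added) plus glutamate oxidase/HRP/Amplex red coupling mix. Fluorescence read initially and after 30 min at RT; signal change reflects glutamate formation.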

[16] = Cytotoxicity counterscreen for NFkB agonists and antagonists (AID 624476);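 further: potency means the concentration at half of the fitted maximal effect; cells exposed to compound for 48 hours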
[17] = qHTS Assay for Identification of Small Molecule Antagonists for NFkB Signaling Pathway. (AID 624479; calls by dose curve;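 further: pathway stimulated with TNF alpha; potency means the concentration at half of the fitted maximal effect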)
[18] = Cell Proliferation Assay against the TMD8 Cell Line (AID 651645); conditions: TMD8 DLBCL cell line proliferation/viability; at 46.1 µM (top of the series) unless noted;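 further: cells exposed to compound for 48 h before reading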
Summary of the method: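 500 TMD8 cells/well, RPMI + Glutamax, no phenol red, 5% FBS; cpd added immediately; 48 h, 37C, 5% CO2; CellTiter-Glo, luminescence. Controls: DMSO = 100%, bortezomib 9.2 uM final = 0%.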

[19] = Cell Proliferation Assay against the HBL1 Cell Line (AID 651646); conditions: HBL1 DLBCL cells; at 46.1 µM (top of the series) unless noted;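 further: cells exposed to compound for 48 h before reading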
Summary of the method: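 500 log-phase HBL1 cells per well in phenol red-free RPMI with 5% FBS were treated with compounds for 48 h at 37 °C, 5% CO2. Viability was read by CellTiter-Glo luminescence, normalized to DMSO (100%) and 9.2 uM bortezomib final (0%).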

O=C1NCC2(CCN(CCc3ccccc3)CC2)O1
inactive: Potency [1] | Potency [2] | Potency [3] | Potency [4] | Potency [5] | outcome [6] | outcome [7] | outcome [8]

CC(C(=O)O)c1ccc(-c2ccccc2)c(F)c1 (stereo unspecified)
inactive: Potency [1]

CC(=O)N[C@@H](CS)C(=O)O
inactive: outcome [10] | outcome [11] | max response [13] 2.12% | activity change % (negative = inhibition) [14] -10.2% | Potency [1] | Potency [2] | Potency [3] | Potency [4] | Potency [15] | outcome [6] | outcome [7] | outcome [8]
-10.9%: max response [9]
-5.69%: max response [12]

Cc1cccc(C)c1OCC(C)N (stereo unspecified)
inactive: Potency [1] | Potency [2] | Potency [3] | Potency [4] | Potency [15] | outcome [6] | outcome [7] | outcome [8]

CC(=O)CCCCn1c(=O)c2c(ncn2C)n(C)c1=O
inactive: Potency [1] | Potency [2] | Potency [3] | Potency [4] | Potency [15] | outcome [6] | outcome [7]

O=c1cc(-c2ccc(O)cc2)oc2cc(O)cc(O)c12
inactive: outcome [11] | activity change % (negative = inhibition) [14] -28.1% | Potency [1] | Potency [15] | outcome [6] | outcome [7] | outcome [8]

CC[C@]1(O)C[C@@H]2CN(CCc3c([nH]c4ccccc34)[C@@](C(=O)OC)(c3cc4c(cc3OC)N(C)[C@H]3[C@@](O)(C(=O)OC)[C@H](OC(C)=O)[C@]5(CC)C=CCN6CC[C@]43[C@@H]65)C2)C1
inactive: Potency [1]

O=C(O)Cc1cccc2ccccc12
inactive: outcome [10] | max response [13] 3.25% and 2.98% | activity change % (negative = inhibition) [14] 9.53% and -11.8% | Potency [1] | Potency [2] | Potency [3] | Potency [4]
-5.32% and -9%: max response [9]
4.01% and -7.8%: max response [12]

CN(C)CCC(c1ccccc1)c1ccccn1 (stereo unspecified)
-9.83%: max response [9]
inactive: outcome [10] | outcome [11] | max response [13] -4.45% | activity change % (negative = inhibition) [14] -6.32% | Potency [2] | Potency [3] | Potency [4] | Potency [15] | outcome [7] | outcome [8]
-6.63%: max response [12]

C[C@@H](O)[C@H]1C(=O)N2C(C(=O)O)=C(S[C@@H]3CN[C@H](C(=O)N(C)C)C3)[C@H](C)[C@H]12
inactive: Potency [1] | Potency [2] | Potency [3] | Potency [4]

O=C(O)c1cc(-c2ccccc2)nc2ccccc12
inactive: outcome [10] | outcome [11] | max response [13] -7.59% | activity change % (negative = inhibition) [14] 5.82% | Potency [1] | Potency [3] | Potency [4]
9.45%: max response [12]
26.3%: max response [9]
active: Potency [2] 18.6 µM

C[N+](C)(C)CCCCCC[N+](C)(C)C
inactive: Potency [1] | Potency [2] | Potency [3] | Potency [4] | Potency [15] | outcome [6] | outcome [7] | outcome [8]

CC1=C(/C=C/C(C)=C/C=C/C(C)=C/C(=O)Nc2ccc(O)cc2)C(C)(C)CCC1
7.34%: viability (% of control) [18]
inactive: Potency [1] | Potency [2] | Potency [3] | outcome [6] | outcome [7] | outcome [8]
active: Potency [4] 4.05 µM | Potency [5] 11.2 µM | Potency [15] 12.6 µM | Potency [16] 20.9 µM | Potency [17] 21.1 µM
0.102%: viability, percent of control [19]

CCOC(=O)O[C@]1(C(=O)OCCl)CC[C@@H]2[C@H]3CCC4=CC(=O)C=C[C@]4(C)[C@@H]3[C@@H](O)C[C@@]21C
inactive: Potency [1] | Potency [2] | Potency [3] | Potency [4] | Potency [5]

CC(=O)O[C@]1(C(C)=O)CC[C@H]2[C@@H]3C=C(Cl)C4=CC(=O)[C@@H]5C[C@@H]5[C@]4(C)[C@H]3CC[C@@]21C
inactive: outcome [11] | activity change % (negative = inhibition) [14] 13.7% and 12.8% | Potency [1] | Potency [2] | Potency [3] | Potency [15] | outcome [6] | outcome [7] | outcome [8]

OC[C@@H](O)[C@H](O)[C@H](O)[C@@H](O)CO
inactive: Potency [1]

O=C1NC(=O)C(c2ccccc2)(c2ccccc2)N1
-8.37% and -14.2% and -3.37%: max response [12]
inactive: outcome [10] | outcome [11] | max response [13] 15.9% and 2.5% and -5.42% | activity change % (negative = inhibition) [14] -1.15% and 6.61% | Potency [1] | Potency [2] | Potency [3] | Potency [4] | Potency [15] | outcome [6] | outcome [7] | outcome [8]
-1.34% and -8.57% and -15.1%: max response [9]

O=c1c(-c2ccc(O)cc2)coc2cc(O)ccc12
2.28% and 13.9%: max response [12]
inactive: outcome [11] | max response [13] 8.82% and -46% | activity change % (negative = inhibition) [14] 20.4% | Potency [1] | Potency [15] | outcome [6] | outcome [7] | outcome [8]
